{
  "source": "PubChem BioAssay AID1159580",
  "about": "(chemical genetic matrix, 2015)",
  "experiment": "chemical genetic growth profiling, strain panel (AID 1159580);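 also: tested at 20 µM; growth read once vehicle control cultures reached saturation at 30 °C; 1 = growth at the plate median or of vehicle wells; lower values mean less growth of the strain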",
  "conditions": "S. cerevisiae deletion strains, growth OD",
  "note": "Among all 5,500 compounds or so, about 2,000 (36%) were called active. Inconclusive results (about 18%) are left out. The list shows a part of the results. Values without a mark were called inactive. Rule as the data show it: active = normalized growth mostly below about 0.91 (no sharp cut-off); inconclusive = no clear call, values can overlap the other calls; inactive = mostly above about 0.92.",
  "data": [
    {"smiles": "COC(=O)c1cc(I)c(OC(C)=O)c(I)c1", "values": [
      {"measurement": "normalized growth", "setting": "locus YAR019C, strain CDC15, hits give low values", "value": 0.952},
      {"measurement": "normalized growth", "setting": "locus YBL105C, strain PKC1, hits give low values", "value": 0.958},
      {"measurement": "normalized growth", "setting": "locus YBR135W, strain CKS1, hits give low values", "value": 0.944},
      {"measurement": "normalized growth", "setting": "locus YBR136W, strain MEC1, hits give low values", "value": 0.958},
      {"measurement": "normalized growth", "setting": "locus YBR160W, strain CDC28, hits give low values", "value": 0.959},
      {"measurement": "normalized growth", "setting": "locus YDL017W, strain CDC7, hits give low values", "value": 0.961},
      {"measurement": "normalized growth", "setting": "locus YDL028C, strain MPS1, hits give low values", "value": 0.961},
      {"measurement": "normalized growth", "setting": "locus YDL101C, strain DUN1, hits give low values", "value": 0.935},
      {"measurement": "normalized growth", "setting": "locus YDL108W, strain KIN28, hits give low values", "value": 0.955},
      {"measurement": "normalized growth", "setting": "locus YDL132W, strain cdc53, hits give low values", "value": 0.939},
      {"measurement": "normalized growth", "setting": "locus YDL214C, strain PRR2, hits give low values", "value": 0.929},
      {"measurement": "normalized growth", "setting": "locus YDR052C, strain DBF4, hits give low values", "value": 0.967},
      {"measurement": "normalized growth", "setting": "locus YDR054C, strain cdc34, hits give low values", "value": 0.939},
      {"measurement": "normalized growth", "setting": "locus YDR226W, strain ADK1, hits give low values", "value": 0.951},
      {"measurement": "normalized growth", "setting": "locus YDR477W, strain SNF1, hits give low values", "value": 0.955},
      {"measurement": "normalized growth", "setting": "locus YER123W, strain YCK3, hits give low values", "value": 0.905},
      {"measurement": "normalized growth", "setting": "locus YER133W, strain GLC7, hits give low values", "value": 0.945},
      {"measurement": "normalized growth", "setting": "locus YFL009W, strain cdc4, hits give low values", "value": 0.952},
      {"measurement": "normalized growth", "setting": "locus YFL029C, strain CAK1, hits give low values", "value": 0.947},
      {"measurement": "normalized growth", "setting": "locus YFR003C, strain YPI1, hits give low values", "value": 0.956},
      {"measurement": "normalized growth", "setting": "locus YFR019W, strain FAB1, hits give low values", "value": 0.94},
      {"measurement": "normalized growth", "setting": "locus YFR028C, strain CDC14, hits give low values", "value": 0.95},
      {"measurement": "normalized growth", "setting": "locus YGR040W, strain KSS1, hits give low values", "value": 0.953},
      {"measurement": "normalized growth", "setting": "locus YGR052W, strain FMP48, hits give low values", "value": 0.967},
      {"measurement": "normalized growth", "setting": "locus YGR092W, strain DBF2, hits give low values", "value": 0.9},
      {"measurement": "normalized growth", "setting": "locus YHR030C, strain SLT2, hits give low values", "value": 0.916},
      {"measurement": "normalized growth", "setting": "locus YHR079C, strain IRE1, hits give low values", "value": 0.973},
      {"measurement": "normalized growth", "setting": "locus YHR082C, strain KSP1, hits give low values", "value": 0.98},
      {"measurement": "normalized growth", "setting": "locus YHR205W, strain SCH9, hits give low values", "value": 0.864},
      {"measurement": "normalized growth", "setting": "locus YIL147C, strain SLN1, hits give low values", "value": 0.966},
      {"measurement": "normalized growth", "setting": "locus YJL095W, strain BCK1, hits give low values", "value": 0.934},
      {"measurement": "normalized growth", "setting": "locus YJL128C, strain PBS2, hits give low values", "value": 0.856},
      {"measurement": "normalized growth", "setting": "locus YJL157C, strain FAR1, hits give low values", "value": 0.945},
      {"measurement": "normalized growth", "setting": "locus YJR016C, strain ILV3, hits give low values", "value": 0.959},
      {"measurement": "normalized growth", "setting": "locus YJR066W, strain TOR1 (second series), hits give low values", "value": 0.943},
      {"measurement": "normalized growth", "setting": "locus YJR066W, strain TOR1, hits give low values", "value": 1.01},
      {"measurement": "normalized growth", "setting": "locus YKL048C, strain ELM1, hits give low values", "value": 0.913},
      {"measurement": "normalized growth", "setting": "locus YKL067W, strain YNK1, hits give low values", "value": 0.91},
      {"measurement": "normalized growth", "setting": "locus YKL101W, strain HSL1, hits give low values", "value": 0.902},
      {"measurement": "normalized growth", "setting": "locus YKL193C, strain SDS22, hits give low values", "value": 0.942},
      {"measurement": "normalized growth", "setting": "locus YKL203C, strain TOR2, hits give low values", "value": 1.02},
      {"measurement": "normalized growth", "setting": "locus YLR113W, strain HOG1, hits give low values", "value": "0.745 (active)"},
      {"measurement": "normalized growth", "setting": "locus YLR133W, strain CKI1, hits give low values", "value": 0.949},
      {"measurement": "normalized growth", "setting": "locus YLR403W, strain SFP1, hits give low values", "value": 0.935},
      {"measurement": "normalized growth", "setting": "locus YML070W, strain DAK1, hits give low values", "value": 0.897},
      {"measurement": "normalized growth", "setting": "locus YMR001C, strain CDC5, hits give low values", "value": 0.947},
      {"measurement": "normalized growth", "setting": "locus YMR205C, strain PFK2 (second series), hits give low values", "value": 0.925},
      {"measurement": "normalized growth", "setting": "locus YMR277W, strain FCP1, hits give low values", "value": 0.948},
      {"measurement": "normalized growth", "setting": "locus YNL006W, strain LST8, hits give low values", "value": 0.951},
      {"measurement": "normalized growth", "setting": "locus YNL020C, strain ARK1, hits give low values", "value": 0.939},
      {"measurement": "normalized growth", "setting": "locus YNL161W, strain CBK1, hits give low values", "value": 0.961},
      {"measurement": "normalized growth", "setting": "locus YNL183C, strain NPR1, hits give low values", "value": 0.958},
      {"measurement": "normalized growth", "setting": "locus YNL207W, strain RIO2, hits give low values", "value": 0.957},
      {"measurement": "normalized growth", "setting": "locus YNL222W, strain SSU72, hits give low values", "value": 0.94},
      {"measurement": "normalized growth", "setting": "locus YNL307C, strain MCK1 (second series), hits give low values", "value": 0.918},
      {"measurement": "normalized growth", "setting": "locus YOL078W, strain AVO1, hits give low values", "value": 0.952},
      {"measurement": "normalized growth", "setting": "locus YOL136C, strain PFK27, hits give low values", "value": 0.926},
      {"measurement": "normalized growth", "setting": "locus YOR061W, strain CKA2, hits give low values", "value": 0.937},
      {"measurement": "normalized growth", "setting": "locus YOR119C, strain RIO1, hits give low values", "value": 0.991},
      {"measurement": "normalized growth", "setting": "locus YOR231W, strain MKK1, hits give low values", "value": 0.942},
      {"measurement": "normalized growth", "setting": "locus YOR329C, strain SCD5, hits give low values", "value": 0.963},
      {"measurement": "normalized growth", "setting": "locus YPL031C, strain PHO85, hits give low values", "value": 0.949},
      {"measurement": "normalized growth", "setting": "locus YPL153C, strain RAD53, hits give low values", "value": 0.936},
      {"measurement": "normalized growth", "setting": "locus YPL204W, strain HRR25, hits give low values", "value": 0.946},
      {"measurement": "normalized growth", "setting": "locus YPL209C, strain IPL1, hits give low values", "value": 0.95},
      {"measurement": "normalized growth", "setting": "locus YPL256C, strain CLN2, hits give low values", "value": 0.898},
      {"measurement": "normalized growth", "setting": "locus YPR025C, strain CCL1, hits give low values", "value": 0.953},
      {"measurement": "normalized growth", "setting": "locus YPR106W, strain ISR1, hits give low values", "value": 0.92},
      {"measurement": "normalized growth", "setting": "locus YPR111W, strain DBF20, hits give low values", "value": 0.926},
      {"measurement": "normalized growth", "setting": "strain NNK1, hits give low values", "value": 0.921},
      {"measurement": "normalized growth", "setting": "strain TSCII, hits give low values", "value": 0.948}
    ]}
  ]
}
